# The whole screen tested about 69,000 compounds, of which about 8,600 (12%) showed an effect of 50% or more. This excerpt belongs to a sample that is enriched for strong results.
# Tested on: Plasmodium berghei
# Assay: Screen against P. berghei liver stage (PbLuc), transformed with Luciferase, at 10uM
# Type: functional, HepG2
# Details: tested at 10 uM
row,SMILES,INHIBITION
1,O=c1[nH]c2c(c(=O)n1C1CCCCC1)CCC2Nc1ccccc1Cl (stereo not given),80.5%
2,Cc1[nH]/c(=N\C(=O)c2csc(NCC(C)C)n2)sc1C,89.6%
3,N#Cc1cccc(CNCCNC(=O)Cc2cccc(F)c2)c1,29.2%
4,Cc1cc(NC(=O)NCc2cccnc2OC2CCCC2)n(C)n1,50.3%
5,CC(C)SCCn1ccc2[nH]c(=O)c(C#N)cc2c1=O,23.5%
6,CN(Cc1ccccc1)CC(C)(C)NC(=O)c1ccc(C(N)=O)cn1,52.2%
7,CC(Cc1ccccc1F)C(=O)Nc1ccc(OCCC(N)=O)cc1 (stereo not given),-8.92%
8,COC1C[C@@H]2CN(C(=O)c3[nH]nc4c3CCCC4)C[C@@H]2C1 (stereo not given in full),24.8%
9,Cc1cc(CNC(=O)N2CCc3ccccc3C2CO)c(C)o1 (stereo not given),2.43%
10,CC1=Nc2c(c(=O)[nH]n2C2CCCCC2)C(c2ccc(C(=O)O)cc2)S1 (stereo not given),36.55%
11,CC(NC(=O)NCc1cccnc1N(C)C)c1cccs1 (stereo not given),37.9%
12,CCN(CC1CN(Cc2ccccn2)CCO1)c1cccnn1 (stereo not given),-32.2%
13,Cc1nc(N)ncc1C(=O)N1CCCC(CCc2ccc(F)c(F)c2)C1 (stereo not given),38.5%
14,CCNc1ncc(C(=O)NCc2csc(-c3cnccn3)n2)cn1,-10.5%
15,Cc1ccc(NC2CCN(C(=O)Cc3c(C)noc3C)CC2)nn1,28.38%
16,CS(=O)(=O)NCCCN1CCCC1c1cccc(Br)c1 (stereo not given),-5.25%
17,CC(C)c1n[nH]c(C2CN(C(=O)COc3ccc(F)cc3)CCO2)n1 (stereo not given),8.41%
18,COCCCNc1c(-c2ccc(Cl)cc2)c(=O)c1=O,60.8%
19,Cc1nn(C)c(N2CCOCC2)c1CNC(C)c1ccccn1 (stereo not given),36.2%
20,Nc1nccnc1C1CN(C(=O)c2cnccn2)CCO1 (stereo not given),-9.32%
21,Cc1nn(C)cc1S(=O)(=O)NCC(c1ccccc1Cl)N1CCCC1 (stereo not given),13.5%
22,Cc1nc(-c2cccc(C(=O)O)c2)cc(C2CCN(C(C)C)C2)n1 (stereo not given),0.0932%

row,SMILES,INHIBITION
1,c1cc(CNCC2CNc3ccnn3C2)cc(Cn2cccn2)c1 (stereo not given),50.5%
2,COCc1cnc2n1CCN(C(=O)C1=CCCCC1)C2C (stereo not given),14.2%
3,Cc1ccccc1Oc1ncccc1CNC1CCC1,28%
4,COCCCC1CCN([C@@H]2c3ccccc3C3(CCNCC3)[C@H]2O)CC1,17.5%
5,Cc1cc(NC(=O)c2ccc(Br)cc2F)n(C)n1,-77%
6,CC(=O)NCC(=O)N1CCn2cc(CN(C)Cc3ccco3)nc2C1,42.5%
7,O=C(NCc1ccccn1)[C@@H]1COC[C@H]2CN(C3CCOCC3)C[C@H]21,29.6%
8,Cc1noc(CN2CCOC(CN(C)C)C2)n1 (stereo not given),31.9%
9,COCCn1cnnc1CN(C)c1nc(N)ncc1C,0.897%
10,OCc1cc2ccccc2nc1NCC1CC1,59.1%
11,CS(=O)(=O)N1CCCC1c1ccnc2nccn12 (stereo not given),10.3545%
12,Nc1nc(N)c2c(n1)OC1(CCN(C(=O)CC3CCCCN3)CC1)C2 (stereo not given),26.95%
13,CCc1nccn1-c1cccc(C2CCCN2S(=O)(=O)N(C)C)n1 (stereo not given),36.7%
14,O=C(c1ccc2c(c1)OCO2)N1CCC(Nc2cccnn2)CC1,31.9%
15,CC(C)c1n[nH]c(C2CN(C(=O)CCn3ccccc3=O)CCO2)n1 (stereo not given),5.97%
16,Cn1cc(C(=O)N2CCC(c3cc(CCO)n(C)n3)C2)cn1 (stereo not given),0.696%
17,COc1ccc(CC(=O)N2CCC3(CC2)CCN(CC(C)C)C3=O)cc1,35.8%
18,COc1ncc(CN2CCC3(CCCN(CC4CCC4)C3)C2)cn1 (stereo not given),17.8%
19,CN(C)C(=O)COC[C@]12COC[C@H]1CN(C1CCCC1)C2,56.6%
20,CC(C)CSCCCNC(=O)C1CCC1,52.3%
21,CC(C)c1noc(CN2CCN(C(=O)c3cccc(F)c3)CC2)n1,-31.5%
22,Cn1cccc1C(=O)N[C@H]1CN(Cc2ccoc2)[C@@H]2CCCO[C@H]12,34.9%

row,SMILES,INHIBITION
1,CC(C)c1nc2n(n1)CC(NCc1nc(C3CC3)no1)CC2 (stereo not given),16.8%
2,O=C(c1ccccc1)N1CCC[C@]2(C[C@@H](OCc3ccncc3)CO2)C1,-13.7%
3,CCc1nc(C)c(C(=O)N[C@@H]2c3ccccc3C[C@@H]2O)o1,-5.22%
4,Cc1cccc(N2CCOCC3(C2)CN(c2cnn(C)c2)C(=O)CO3)n1 (stereo not given),44.4%
5,Cc1ccc(NC2CCN(C(=O)CCc3cscn3)CC2)nn1,7.12%
6,CNC(=O)CN1CCC2(CCCN(CC3CCOC3)C2)CC1 (stereo not given),8.6%
7,COCCC1(CNC(=O)Nc2ccnc(C)c2)CCCC1,57.4%
8,CC(=O)N1CCC2(CCN(C(=O)c3cccc(C(F)(F)F)c3)CC2)C1,63.7%
9,O=C(CCNC(=O)c1ccoc1)Nc1ccc(F)cc1F,59%
10,O=C1[C@@H]2CC[C@@H](CN(c3ncnc4ccsc34)C2)N1CC1CC1,78.9%
11,CC(C)c1nc(CNc2nccc(CCC(F)(F)F)n2)cs1,16.2%
12,Cn1nc(Br)nc1Sc1ccccc1NC(=O)C1CC1,37.4%
13,Cc1cc(C(=O)N(C)C2CCN(C)C2)c2ccc(F)cc2n1 (stereo not given),21.5%
14,Cc1ccccc1N1CCN(c2cc(N(C)C)ncn2)C(C)C1 (stereo not given),67.4%
15,COc1ccc(OCC(C)NS(C)(=O)=O)cc1 (stereo not given),0.472%
16,O=C(O)c1ccc2c(CN3CCCC3)c[nH]c2c1,42.3%
17,Cc1cnccc1CN1CC[C@H](Oc2cccc(F)c2)[C@@](C)(O)C1,48.6%
18,COCC1CC2(CCN(C(=O)c3ccc(C)nc3)CC2)CO1 (stereo not given),-26.1%
19,CC(C(=O)NCc1ccc(N2CCCCCC2)nc1)n1cncn1 (stereo not given),31.2%
20,Cc1csc(Nc2nccnc2C2CCCN2CC(N)=O)n1 (stereo not given),-13.7%
21,CN(C)c1cc(C(=O)Nc2ccccc2C(=O)NC(C)(C)C)ccn1,7.4%
22,O=C(NC1CC1)C1CCN(c2snc3ccccc23)CC1,37.9%

row,SMILES,INHIBITION
1,CC(=O)N1CCN([C@@H]2CC[C@@H](NC(=O)c3cc(C)cs3)[C@H]2O)CC1,33.7%
2,COc1ccc(Cl)cc1CCNC(=O)NCc1ncnn1C,-23.5%
3,CC(C)Oc1cccc(F)c1C(C(=O)O)N1CCCC1 (stereo not given),-41.4%
4,O=C(O)c1cccnc1CN1CCCCC1CCc1ccccn1 (stereo not given),37.6%
5,c1cncc(COC[C@H]2CC[C@H]3[C@H](CCN3Cc3nccs3)O2)c1,39.2%
6,C[C@@H]1CN(C(=O)c2cccc(F)c2)C[C@]12CCN(c1ccsc1)C2=O,50.9%
7,Cc1cc(-c2cc3nc(C)c(C)c(NCC4COCCO4)n3n2)no1 (stereo not given),8.57%
8,Cc1noc(C)c1CN1CCn2cc(CNC(=O)C3CCC3)nc2C1,45.2%
9,CCC(C)CN1CCC(n2cc(C3CCCC3)nn2)CC1 (stereo not given),16.9%
10,O=C(c1ncccn1)N1CCC[C@]2(C[C@@H](OCC3CC3)CO2)C1,34.6%
11,c1ccc(CCN2CCOC(CNc3cccnn3)C2)nc1 (stereo not given),-71.2%
12,CCOC1COC2(CCN(Cc3cccnc3OC)CC2)C1 (stereo not given),18.6%
13,CN1CCc2c(C#N)c(NCC3CCCO3)n3cnnc3c2C1 (stereo not given),-1.45%
14,CCOC(=O)CNC(=O)NCc1cc(C)n(-c2ccccc2OC)c1C,63.1%
15,Cc1c(CNC(=O)c2cn(CCC3CCCCN3)nn2)cnn1C (stereo not given),-70.7%
16,CCN(CC)C(=O)c1ccc(Cl)c(NC(=O)c2csnn2)c1,28.5%
17,Fc1ccc(NC2CCCN(Cc3ccncc3)C2)cc1 (stereo not given),-10.6%
18,O=C(CCCc1ccccc1)N1CCCC(n2cncn2)C1 (stereo not given),-12.2%
19,CC(=O)c1cccc(NC(=O)CN2CCCCC2C)c1 (stereo not given),14%
20,Cc1cc(-c2cnc(N3CCSCC3)nc2-c2ccc(C)s2)on1,47.1%
21,O=C(CCN1CCCC1c1cccc2c1OCCO2)N1CCOCC1 (stereo not given),57.7%
22,CN(C)C(=O)C1CCCN(C(=O)c2ccccc2-n2cc(CN)cn2)C1 (stereo not given),50.8%

row,SMILES,INHIBITION
1,Cc1nn(C)c(C)c1C1CCCN1C(=O)c1ccnc(N(C)C)c1 (stereo not given),-4.16%
2,Cc1ccc(C(=O)NS(=O)(=O)c2ccccc2C)c(=O)[nH]1,24.6%
3,Cc1noc(COCC(=O)Nc2ccc(Br)c(C)n2)n1,10.7%
4,Cc1nc(CN2CCN(C(C)c3nc(C(C)C)no3)CC2)oc1C (stereo not given),6.7%
5,Nc1cc(-c2ccc(C(=O)O)cc2O)c2cc[nH]c2n1,2.91%
6,CNc1cncc(C2CCCN2S(=O)(=O)c2ccccc2)n1 (stereo not given),-46.6%
7,CCOc1ncccc1NC(=O)NC1CCCN(S(C)(=O)=O)C1 (stereo not given),-2.19%
8,COC1(CNC(=O)c2cccc(C#N)c2)CCSC1 (stereo not given),8.7%
9,CNc1nc(C)cc(NCc2cc(C)cc3c(C)c(C)[nH]c23)n1,87.9%
10,CCOCCNC(=O)c1cccc(S(=O)(=O)NC[C@@H]2C[C@H](F)CN2)c1,-3.87%
11,Cc1nc[nH]c1CN1CCC2(CC1)CC(Nc1ncccn1)CO2 (stereo not given),27.6%
12,c1cncc(CN2CCN3C[C@H](Oc4cncnc4)C[C@H]3C2)c1,27.6%
13,Cc1n[nH]c(C)c1CCCNCc1cn(CCC(N)=O)c2ccccc12,66.7%
14,Cc1cnn(CCNCC(=O)Nc2ccc(Cl)cn2)c1,-106%
15,c1cc2c(cc1CSCc1noc(C3CC3)n1)OCCO2,74.3%
16,CC(C)(CNC(=O)c1ccco1)CNC(=O)c1ccco1,-18.9%
17,CNC(=O)CN1CCOCC2(CCCN(Cc3ccoc3)C2)C1 (stereo not given),-2.35%
18,O=C(NCC1CC1)[C@H]1C[C@H]2CN(C(=O)NCC3CCCCC3)C[C@@H]1O2,20.1%
19,CN1CCN(C2CCN(CCOc3ccccc3)CC2)C1=O,40.2%
20,O=C([C@@H]1CCO[C@@H]2CCN(CC3CCOCC3)C[C@H]21)N1CCCC1,30.3%
21,COC1CCN(c2ccc(NC(=O)Cn3cccn3)cc2)CC1,8.31%
22,CCc1nnc(C(C)N2CCN(CCC(=O)NC3CC3)CC2)o1 (stereo not given),33.1%

# From ChEMBL document CHEMBL4513216, “Probing the Open Global Health Chemical Diversity Library for Multistage-Active Starting Points for Next-Generation Antimalarials” (ACS Infect Dis, 2020)
